We go through 27 molecules from PubChem BioAssay AID1347084 (National Center for Advancing Translational Sciences (NCATS), 2019).

SMILES strings stand for the structures. Where “and” joins values, the source holds several entries; their conditions need not be identical. Equal values may be shown once. Inconclusive results are not listed. Unmarked numbers belong to inactive results. Calls of active or inactive are those of the source. Calls come from the whole dose curve.

The test is described as follows: qHTS for Inhibitors of the Functional Ribonucleoprotein Complex (vRNP) of Lymphocytic Choriomeningitis Arenaviruses (LCMV): LCMV Confirmatory Screen - GLuc reporter signal. The conditions noted are these: LCMV minigenome vRNP, Gaussia luciferase reporter; series mostly up to 53.9 µM. For orientation: qHTS replaces the single test concentration by a dilution series.
As to `CCn1c(-c2nonc2N)nc2cnc(Oc3cccc(NC(=O)c4ccc(OCCN5CCOCC5)cc4)c3)cc21`, the Potency was 4.32 µM (active).
Same read-out and setting: in the case of `CC(=O)[C@H]1CC[C@H]2[C@@H]3CCC4=CC(=O)CC[C@]4(C)[C@H]3CC[C@]12C` it was 24.3 µM (active); in that of `S=C(NCc1ccc2c(c1)OCO2)N1CCN(c2ncnc3c2oc2ccccc23)CC1`, 2.22 µM (active); in that of `CC[C@@]1([C@@H]2O[C@@H]([C@H]3O[C@@](O)(CO)[C@H](C)C[C@H]3C)C[C@H]2C)CC[C@H]([C@]2(C)CC[C@]3(C[C@H](O)[C@@H](C)[C@@H]([C@@H](C)[C@@H](OC)[C@H](C)C(=O)O)O3)O2)O1`, 0.168 µM (active).
For `COc1cc2c(cc1OC)CC(=O)N(CCCN(C)C[C@H]1Cc3cc(OC)c(OC)cc31)CC2`, the Potency entry is “inactive”.
Regarding `CC(C)=CCC/C(C)=C/CC/C(C)=C/CC[C@]1(C)CCc2c(C)c(O)c(C)c(C)c2O1`, the activity change, negative = inhibition is -18.6% [at 6 µM].
`Clc1nccc2c1ccc1ccccc12`: the Potency result was “inactive”.
Take `C=C1CC[C@@H]2[C@](C)(CO)[C@H](O)CC[C@@]2(C)[C@@H]1/C=C/C1=CCOC1=O`: the Potency is 21.7 µM (active).
Same read-out and setting: in the case of `Cc1ccccc1-n1c(Cn2nc(-c3cccc(O)c3)c3c(N)ncnc32)nc2cccc(C)c2c1=O` it was 30.6 µM (active).
As to `CCCCC[C@H](O)/C=C/C=C/C/C=C\CCCC(=O)O`, the activity change, negative = inhibition was 4.12% [at 0.666 µM].
Regarding `Cc1cccc(-c2[nH]c(C(C)(C)C)nc2-c2ccc3c(c2)OCO3)n1`, the Potency was 3.43 µM (active).
Same read-out and setting: the result for `O=C(Nc1ccccc1)Nc1ccc(-c2ccc(C(=O)[C@H]3CCC[C@H]3C(=O)O)cc2)cc1` reads “inactive”; that for `CCCCCN=C(N)N/N=C/c1c[nH]c2ccc(OC)cc12`, 9.68 µM (active); that for `CCCCCC[C@H]1C(=O)O[C@H](C)[C@H](NC(=O)c2cccc(NC=O)c2O)C(=O)O[C@@H](C)[C@@H]1OC(=O)CC(C)C`, 0.0343 µM (active).
As for `Nc1ccc([N+](=O)[O-])cc1O`, the Potency was 62.7 µM (active).
Same read-out and setting: in the case of `CNCCCC1c2ccccc2C=Cc2ccccc21` it was 30.6 µM (active).
For `O=C1c2ccccc2-n2c1nc1ccccc1c2=O`, the Potency was 1.22 µM (active).
The same measure, in the same setting: in the case of `CC(=O)OCC(=O)[C@@]12N=C(C)O[C@H]1C[C@H]1[C@@H]3CCC4=CC(=O)C=C[C@]4(C)[C@@H]3[C@@H](O)C[C@@]12C` it was “inactive”.
Still for that read-out and setting: the result for `CCCCC/C(C=O)=C\c1ccccc1` reads “inactive”.
On to `Oc1cc(Cl)ccc1Oc1ccc(Cl)cc1Cl`, for which the Potency was 22.2 µM (active).
Regarding `Cc1cc2c(C(C)C)c(O)c(O)c(C=O)c2c(O)c1-c1c(C)cc2c(C(C)C)c(O)c(O)c(C=O)c2c1O`, the Potency is 6.11 µM (active).
Regarding `CN1CCN(C2=Nc3cc(Cl)ccc3Nc3ccccc32)CC1`, the Potency was 30.6 µM (active).
On the same count and under the same terms, in the case of `CCc1cncnc1N1CCN(Cc2nc3ccc(C(F)(F)F)cc3[nH]2)CC1` it was 4.44 µM (active); in that of `CC(C)(C)C1CCC(CC2=C(O)c3ccccc3C(=O)C2=O)CC1` (configuration not stated), 6.11 µM (active); in that of `CC[C@@H](C(=O)O)[C@@H]1O[C@@H]([C@@H](C)[C@H](O)[C@H](C)C(=O)[C@H](CC)[C@H]2O[C@]3(C=C[C@@H](O)[C@]4(CC[C@@](C)([C@H]5CC[C@](O)(CC)[C@H](C)O5)O4)O3)[C@H](C)C[C@@H]2C)[C@@H](C)C[C@@H]1C`, 0.0627 µM (active).
With `Cc1ncc([N+](=O)[O-])n1CC(C)O` (configuration not stated), the Potency result was “inactive”.
Same read-out and setting: the result for `COc1ccc(Cc2nccc3cc(OC)c(OC)cc23)cc1OC` reads 1.93 µM (active) and 3.43 µM (active).
